The results in this text go back to PubChem BioAssay (NCATS).

Results filed as inconclusive are left out. A number with no mark means an inactive call. Calls come from the whole dose curve; as a rule, active = well fitted cell-killing curve with a large enough effect; inconclusive = small, poorly fitted or top-dose-only effect; inactive = no such curve, though single readings can be large or run the other way.

The test is described as follows: qHTS of pediatric cancer cell lines to identify multiple opportunities for drug repurposing: Primary screen for Rh41 cells (AID 1347108).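 Note: luminescence drop marks cytotoxic hits; nearly all actives have a fitted effect of over 70% in size.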 To be noted: Rh41 rhabdomyosarcoma viability, CellTiter-Glo luminescence, 48 h; series mostly up to 46 µM; activity change, negative = cytotoxic: at the top concentration. From the text:
Drug repurposing or repositioning has been offered as a strategy for drug development in oncology programs. This approach has special potential for childhood cancers and other rare or orphan diseases, where the expected return on new drug development has been a disincentive to pharmaceuticals. […] In this project we exploit the poly-pharmacology of drugs to discover new indications via phenotypic screening of a panel of 19 well-characterized cell lines derived from solid tumors seen in children and adolescents. The goal is to identify approved drugs with previously unrecognized anticancer properties that has the potential to reveal new mechanisms and biological processes involved in carcinogenesis or drug resistance. We employed a titration-based paradigm (quantitative high-throughput screening or qHTS), where all compounds were tested at multiple concentrations for their effect on cell viability. Concentration-response curves (CRCs) were derived directly from the primary screen, and both potency and efficacy values were used to identify compounds with robust bioactivity profiles. We screened the NIH Chemical Genomics Center (NCGC) Pharmaceutical Collection (NPC) and Mechanism Interrogation Plate (MIPE) small molecule collections of approved and investigational compounds against these cell lines; and measured metabolically active cells after 48 hours of compound treatment as a proxy for cell viability. […] Assay Submitter: Nathalia J. Martinez, National Center for Advancing Translational Sciences, National Institutes of Health, Rockville, MD, USA; email: natalia.martinez@nih.gov Shen, M et al. Quantitative high-throughput phenotypic screening of pediatric cancer cell lines identifies multiple opportunities for drug repurposing. Oncotarget 2017 Dec 19;9(4):4758-4772. PMID 29435139.
The cells were obtained from University of North Carolina (UNC), Pediatric Preclinical Testing Program (PPT), and Coriell Institute (CI). qHTS cell viability assay: Cells were assayed in growth media at a density of 500-1,000 cells/well. Five microliters of cells were dispensed into 1,536-well, white, solid-bottom, TC-treated plates (Greiner Bio One) using a multidrop dispenser and incubated at 37 degrees C, 5% CO2, under a humidified atmosphere for 5 hours. Twenty-three nanoliters of compounds and controls (neutral control DMSO or positive control bortezomib at final concentration of 2.3 µM) were subsequently transferred by Kalypsys pintool. For primary screens, the MIPE collection was tested at 11-point dilutions (final concentrations range from 0.78 nM to 46 µM) and the NPC collection at 8-point dilutions (final concentrations range from 0.59 nM to 46 µM). Compounds tested in follow-up screens were assayed at 11-point dilutions. Cells were incubated for 48 hours, followed by addition of 3 µL of CellTiter-Glo (Promega). After a 15 min incubation at room temperature, samples were analyzed for luminescence intensity using a ViewLux High-throughput CCD imager equipped with clear filters.
For orientation: qHTS replaces the single test concentration by a dilution series.
On to `CC(=O)Oc1cccc(O)c1`, for which the “activity change, negative = cytotoxic” value is 19%.
In the case of `CC(CN(C)C)C(C)(O)Cc1ccc(Cl)cc1` (stereo not given) it was 22.7%; in that of `O=C(O)CNC(=O)c1ccccc1I`, 12.5%; in that of `CC(=O)N1C[C@H](O)C[C@H]1C(=O)O`, 5.26%.
In the case of `O=C(NCC(O)CO)c1c(I)c(C(=O)NCC(O)CO)c(I)c(N(CCO)C(=O)CO)c1I` (stereo not given) it was 11.5%; in that of `CCCCCCCCCCCCCCCCC(C(=O)O)C(O)(CC(=O)O)C(=O)O` (stereo not given), 25.4%; in that of `CC(C)=CCC/C(C)=C/CO`, 23.6%.
In the case of `O=C1C(c2[nH]c3ccccc3c2O)=Nc2ccccc21` it was 0.0532%.
Turning to `Cc1cccc(C)c1NC(=O)CC12CCCN1CCC2`, the “activity change, negative = cytotoxic” value was 17.9%.
Under `Cc1c(NC(=O)c2cccnc2)c(=O)n(-c2ccccc2)n1C` stands 22%; under `NNc1nnc(NN)c2ccccc12`, 20.3%; under `CC(=O)SC[C@@H](Cc1ccccc1)C(=O)NCC(=O)OCc1ccccc1`, 23.4%.
`O=C(O)[C@@H]1[C@H]2C[C@H]3c4[nH]c5ccccc5c4CCN3C[C@@H]2CC[C@@H]1O`: the “activity change, negative = cytotoxic” value was 25.4%.
Under `Cc1ccc(S(=O)(=O)NC(=O)NC2CCCCC2)cc1` stands 21.7%; under `CN1CCN(C(=O)C2CCCCC2)CC1`, 30.5%.
Under `CCOC(=O)OC(C)OC(=O)[C@@H]1N2C(=O)[C@@H](NC(=O)[C@H](N)c3ccccc3)[C@H]2SC1(C)C` (stereo not given in full) stands 34.3%; under `CN1C(C)(C)CCCC1(C)C`, 11.4%.
In the case of `CCc1nnc(NS(=O)(=O)c2ccc(N)cc2)s1` it was 13.1%.
With `COc1cc(C(=O)NCCCCCC(=O)O)cc(OC)c1OC`, the “activity change, negative = cytotoxic” value was 11.5%.
Under `CC(O)CCCCn1c(=O)c2c(ncn2C)n(C)c1=O` (stereo not given) stands 12.2%; under `O=C(NCN1CCOCC1)c1cnccn1`, 9.63%.
Under `Cc1cc(O)cc(C)c1Cl` stands 17.3%; under `c1ccc2[nH]ccc2c1`, 32.8%.
In the case of `COc1cc(O)cc(O)c1` it was 20.1%; in that of `CC(C(=O)O)c1ccc2c(c1)Cc1cccnc1O2` (stereo not given), 19.3%.
As to `O=C(O)c1ccccc1OP(=O)(O)O`, the “activity change, negative = cytotoxic” value is 24.4%.
In the case of `Nc1ccncc1N` it was 3.55%; in that of `CCOC(=O)c1cccnc1`, 36.5%; in that of `O=C(O)Cn1c(C(=O)Nc2nc(-c3ccccc3Cl)cs2)cc2ccccc21`, 14.6%.
Under `Cc1ccc(C(C)C)c(O)c1` stands 26.9%; under `NC(=O)CC[C@@H](N)C(=O)O`, 13.2%.
In the case of `C=CCNC(N)=S` it was 28.6%; in that of `O[C@@H]1CO[C@H]2[C@@H]1OC[C@@H]2O`, 12.3%.
Consider `CCCCOC(=O)c1ccc(N)cc1`, for which the “activity change, negative = cytotoxic” value was 31.7%.
Under `CCN(CC)S(=O)(=O)c1ccc(C(=O)O)cc1` stands 8.91%.
Under `CCCCCC(N)=O` stands 21.5%.
On to `Nc1ccc(S(=O)(=O)c2ccc(N)cc2)cc1`, for which the “activity change, negative = cytotoxic” value was 29%.
Turning to `CCOc1ccc(C(=O)OCCN(CC)CC)cc1`, the “activity change, negative = cytotoxic” value is 16.2%.
In the case of `C[N+]1(C)CCCC(OC(=O)C(O)(c2ccccc2)c2ccccc2)C1` (stereo not given) it was 13.2%; in that of `NC(=O)N[C@@H](CCC(=O)O)C(=O)O`, 26.5%.
